From PubChem BioAssay (Tox21) come the findings set out here.

“And” between values parts separate entries of the source, which are not always exact repeats. Equal entries are not always repeated. Results filed as inconclusive are left out. Where a structure was tested more than once in an assay, its records may differ in their call. The source made the active and inactive calls. Unless noted, the call rests on the fitted dose curve; in most records, active means well fitted curve in the direction sought with a large enough effect in the repeat runs; inconclusive means weak or mixed curves; inactive means no such curve, though single readings can be large; an effect the other way counts as inactive or inconclusive.

Test [1] is described as follows: qHTS assay to identify small molecule antagonists of the estrogen related receptor (ERR) signaling pathway from Tox21 library - cell viability counter screen (AID 1224834). Further: nearly all actives have a fitted effect of over 30% in size. In outline: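 ERR reporter cells were plated 6 h before compound addition, then exposed to test compounds in DMSO for 17.5 h at 37 C. Viability was read as CellTiter-Fluor fluorescence after a 30-minute incubation at 37 C.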
Background: qHTS replaces the single test concentration by a dilution series.

Test [2] has as its target Luciferin 4-monooxygenase (Photinus pyralis) (UniProt P08659). Put plainly: qHTS assay to identify small molecule inhibitors of firefly luciferase (AID 1224835). Further: nearly all actives have a fitted effect of over 25% in size. Further: potency means the concentration at half of the fitted maximal effect. In outline:
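Biochemical qHTS: compounds run as interplate titrations against purified firefly enzyme, with D-luciferin and ATP each at its KM concentration. Light output recorded by CCD imaging.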

A short description of test [3]: qHTS assay to identify small molecule agonists of the constitutive androstane receptor (CAR) signaling pathway - cell viability counter screen (AID 1224836). Further: nearly all actives have a fitted effect of over 45% in size. In outline:
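Using CellTiter-Fluor, viability of HepG2 cells harbouring hCAR and CYP2B6-2.2kb was measured following 23 h incubation with a 15-concentration compound series plus PK11195 (0.75 uM final).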

Test [4] in a line: qHTS assay to identify small molecule antagonists of the constitutive androstane receptor (CAR) signaling pathway - cell viability counter screen (AID 1224837). Further: nearly all actives have a fitted effect of over 45% in size. In outline: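 HepG2 cells stably expressing hCAR and a CYP2B6-2.2kb reporter were plated and pre-incubated 4 hr at 37 C/5% CO2, then given compounds at 15 concentrations plus 50 nM CITCO (final). After 23 hr, viability was read by CellTiter-Fluor fluorescence.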

Test [5] concerns the target Nuclear receptor subfamily 1 group I member 3 (Homo sapiens) (UniProt Q14994). Nature of the test: qHTS assay to identify small molecule antagonists of the constitutive androstane receptor (CAR) signaling pathway (AID 1224838). Further: nearly all actives have a fitted effect of over 40% in size. In short, it runs like this: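 HepG2 cells stably co-transfected with hCAR and a CYP2B6-2.2kb luciferase reporter were seeded 4 h before compound addition at 15 concentrations. Cells were stimulated with 50 nM CITCO (final) for 24 h at 37 C; luciferase luminescence was then read.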

For test [6] the target is unchanged. Put plainly: qHTS assay to identify small molecule agonists of the constitutive androstane receptor (CAR) signaling pathway (AID 1224839). Further: nearly all actives have a fitted effect of over 15% in size. Further: potency means the concentration at half of the fitted maximal effect. In outline: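 Double-stable HepG2 cells (hCAR, CYP2B6-2.2kb) seeded 4 h before compound addition. Exposure 24 h with 0.75 uM PK11195 final. Luciferase detected by ONE-Glo.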
Test [7] can be described thus: qHTS assay to identify small molecule antagonists of the estrogen related receptor signaling pathway with the pleiotropic PPARgamma coactivator (PGC) from Tox21 10K library - cell viability counter screen (AID 1224840; active means well fitted cell-killing curve with a large enough effect in the repeat runs, not every such curve was filed as active; further: nearly all actives have a fitted effect of over 40% in size). In short, it runs like this:
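PGC/ERR cells were seeded at 2,000 cells/well and left 6 hours at 37 C/5% CO2 before pin-tool addition of compounds in DMSO. After 17.5 hours at 37 C, CellTiter-Fluor was added and fluorescence read 30 minutes later.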

Test [8] has as its target Thyrotropin receptor (Homo sapiens) (UniProt P16473). Nature of the test: qHTS assay to identify small molecule agonists of the thyroid stimulating hormone receptor (TSHR) signaling pathway (AID 1224843; calls by dose curve; further: nearly all actives have a fitted effect of over 45% in size). In short, it runs like this: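 TSHR-HEK293 cells in agonist mode, 30 min room-temperature step, then cAMP measured by competitive HTRF (cAMP-d2 with anti-cAMP cryptate) after 1 h at room temperature. Tested at 15 concentrations in triplicate.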

Test [9] in a line: qHTS assay to identify small molecule agonists of the hypoxia (HIF-1) signaling pathway - cell viability counter screen (AID 1224844; calls by dose curve; further: nearly all actives have a fitted effect of over 50% in size). In outline:
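HRE-bla ME-180 cells in medium with 0.5% dialyzed FBS were preincubated 5 hrs at 37C, exposed to compounds for 17 hrs, then viability was read as CellTiter-Glo luminescence after 30 min at room temperature, in the reporter wells.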

Test [10] can be described thus: qHTS assay to identify small molecule agonists of H2AX (AID 1224845; active means well fitted activation curve with a large enough effect in the signal ratio in the repeat runs, not every such curve was filed as active; the % refers to the signal ratio). In outline:
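Wild-type CHO-K1 cells, plated overnight, exposed 3hr at 37C to 15 concentrations (0.76% DMSO final). Lysed, then HTRF anti-pH2AX (S139) cryptate and anti-H2AX-d2 antibodies, 24 hr room temperature; 665/620 nm emission read.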

A short description of test [11]: qHTS assay to identify small molecule agonists of the hypoxia (HIF-1) signaling pathway (AID 1224846; active means well fitted activation curve with a large enough effect in the signal ratio in the repeat runs, not every such curve was filed as active; the % refers to the signal ratio). In outline:
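HRE-bla ME-180 cells (beta-lactamase reporter under hypoxia response element) were plated at 2,000 cells/well in medium with 0.5% dialyzed FBS, rested 5 hrs, then given compounds in DMSO for 17 hrs at 37C, 5% CO2. Reporter induction was read with CCF4-AM FRET substrate.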

Test [12] can be described thus: qHTS assay to identify small molecule agonists of H2AX - cell viability counter screen (AID 1224847; calls by dose curve; further: nearly all actives have a fitted effect of over 30% in size; further: potency means the concentration at half of the fitted maximal effect). In outline:
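Quantitative HTS viability measurement: CHO-K1 wild-type cells in serum (10% FBS) medium, short 3 hr drug exposure at 37C with 0.76% DMSO, CellTiter-Glo luminescent detection.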

Test [13] is described as follows: qHTS RealTime-Glo MT Cell Viability Assay in HepG2 cells - 24 hour (AID 1224867). Further: nearly all actives have a fitted effect of over 50% in size. In outline:
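Compound treatment began 5 h after plating HepG2 cells (600/well) with NanoLuc luciferase and prosubstrate. Plates stayed at 37 C for 40 h; luminescence was captured at six time points, 0 h through 40 h.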

A short description of test [14]: qHTS RealTime-Glo MT Cell Viability Assay in HEK293 cells - 32 hour (AID 1224868). Further: nearly all actives have a fitted effect of over 50% in size. Further: potency means the concentration at half of the fitted maximal effect. In short, it runs like this:
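Quantitative high-throughput screen of the Tox21 10K library in HEK293: cells and RealTime-Glo reagents plated together, compound added at 5 h, luminescence monitored through 40 h at 37 C.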

A short description of test [15]: A CellTox Green Cytotoxicity Assay to monitor cytotoxicity in HEK293 cells - 0 hour (AID 1224869). Further: nearly all actives have a fitted effect of over 50% in size. In short, it runs like this:
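HEK293 cells premixed with CellTox Green dye were seeded at 600 cells/well and left 5 h at 37 C/5% CO2 before pin transfer of 23 nL compound in DMSO. Fluorescence from dye bound to dead-cell DNA was read during 40 h treatment.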

Test [16] is described as follows: qHTS assay to identify small molecule antagonists of the estrogen related receptor signaling pathway with the pleiotropic PPARgamma coactivator (PGC) from Tox21 10K library (AID 1224841; call rule not given here). In short, it runs like this:
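PGC/ERR reporter cells were seeded at 2,000 cells/well and held 6 hours at 37 C/5% CO2 before pin-tool addition of compounds in DMSO. After 18 hours at 37 C, One-Glo was added and luminescence read after 30 minutes at room temperature.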

The nature of test [17]: qHTS assay to identify small molecule agonists of the estrogen related receptor signaling pathway with the pleiotropic PPARgamma coactivator (PGC) from Tox21 10K library (AID 1224842). Further: nearly all actives have a fitted effect of over 15% in size. In outline: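 PGC/ERR reporter cell line, 2,000 cells per well, incubated 6 h at 37 C before 23 nL compound in DMSO was added. After 18 h at 37 C, One-Glo luminescence read following 30 min at room temperature.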

Test [18] can be described thus: qHTS assay to identify small molecule antagonists of the estrogen related receptor (ERR) signaling pathway from Tox21 library (AID 1224848). Further: nearly all actives have a fitted effect of over 50% in size. In outline:
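ERR reporter cell line (from NTP) seeded 2,000 cells/well, rested 6 h at 37 C/5% CO2, then pin-dosed with compounds in DMSO. After 18 h at 37 C, ONE-Glo added; luminescence read after 30 min at room temperature.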

The nature of test [19]: qHTS assay to identify small molecule agonists of the estrogen related receptor (ERR) signaling pathway from Tox21 library (AID 1224849; calls by dose curve; further: nearly all actives have a fitted effect of over 15% in size). The conditions noted are these: ERR reporter cell line, ONE-Glo luciferase, 18 h; at 92.4 µM (top of the series). In outline: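 ERR reporter cell line (NTP) seeded, rested 6 h at 37 C/5% CO2, then pinned with Tox21 compounds in DMSO. After 18 h at 37 C, ONE-Glo luciferase luminescence was read following 30 min at room temperature.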
On the % scale 0 is the no-effect control and ±100 the full control effect.

Sequence of Thyrotropin receptor (Homo sapiens) (P16473 whole entry, looked up): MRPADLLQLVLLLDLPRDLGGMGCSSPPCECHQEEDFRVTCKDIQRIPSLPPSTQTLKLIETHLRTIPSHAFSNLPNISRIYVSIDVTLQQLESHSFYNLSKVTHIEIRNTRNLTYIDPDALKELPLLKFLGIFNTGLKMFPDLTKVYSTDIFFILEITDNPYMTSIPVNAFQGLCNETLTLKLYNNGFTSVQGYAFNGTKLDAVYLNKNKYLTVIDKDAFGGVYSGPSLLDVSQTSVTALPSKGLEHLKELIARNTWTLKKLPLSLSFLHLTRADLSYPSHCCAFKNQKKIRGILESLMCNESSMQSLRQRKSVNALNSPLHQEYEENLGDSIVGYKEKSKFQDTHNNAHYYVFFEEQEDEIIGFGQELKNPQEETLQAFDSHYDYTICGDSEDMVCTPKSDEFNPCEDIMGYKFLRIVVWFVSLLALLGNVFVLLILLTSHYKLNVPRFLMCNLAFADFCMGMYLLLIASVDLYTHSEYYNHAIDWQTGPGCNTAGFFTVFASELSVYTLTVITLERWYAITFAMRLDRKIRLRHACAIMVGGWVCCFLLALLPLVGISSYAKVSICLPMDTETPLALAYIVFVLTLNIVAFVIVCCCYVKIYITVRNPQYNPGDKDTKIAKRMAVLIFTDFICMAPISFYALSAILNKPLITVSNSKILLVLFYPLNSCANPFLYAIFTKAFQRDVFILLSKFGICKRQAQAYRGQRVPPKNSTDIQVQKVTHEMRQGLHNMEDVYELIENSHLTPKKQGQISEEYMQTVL
Sequence of Nuclear receptor subfamily 1 group I member 3 (Homo sapiens) (Q14994 whole entry, looked up): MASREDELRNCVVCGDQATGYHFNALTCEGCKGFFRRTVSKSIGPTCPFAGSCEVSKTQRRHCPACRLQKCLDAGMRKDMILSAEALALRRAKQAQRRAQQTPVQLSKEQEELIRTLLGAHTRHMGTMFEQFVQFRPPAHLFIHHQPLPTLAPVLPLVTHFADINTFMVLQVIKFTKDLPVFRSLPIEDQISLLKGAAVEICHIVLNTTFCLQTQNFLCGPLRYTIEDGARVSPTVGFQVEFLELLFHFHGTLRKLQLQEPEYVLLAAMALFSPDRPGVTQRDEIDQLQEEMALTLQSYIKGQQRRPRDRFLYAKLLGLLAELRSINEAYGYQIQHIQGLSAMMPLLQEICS
Sequence of Luciferin 4-monooxygenase (Photinus pyralis) (P08659 whole entry, looked up): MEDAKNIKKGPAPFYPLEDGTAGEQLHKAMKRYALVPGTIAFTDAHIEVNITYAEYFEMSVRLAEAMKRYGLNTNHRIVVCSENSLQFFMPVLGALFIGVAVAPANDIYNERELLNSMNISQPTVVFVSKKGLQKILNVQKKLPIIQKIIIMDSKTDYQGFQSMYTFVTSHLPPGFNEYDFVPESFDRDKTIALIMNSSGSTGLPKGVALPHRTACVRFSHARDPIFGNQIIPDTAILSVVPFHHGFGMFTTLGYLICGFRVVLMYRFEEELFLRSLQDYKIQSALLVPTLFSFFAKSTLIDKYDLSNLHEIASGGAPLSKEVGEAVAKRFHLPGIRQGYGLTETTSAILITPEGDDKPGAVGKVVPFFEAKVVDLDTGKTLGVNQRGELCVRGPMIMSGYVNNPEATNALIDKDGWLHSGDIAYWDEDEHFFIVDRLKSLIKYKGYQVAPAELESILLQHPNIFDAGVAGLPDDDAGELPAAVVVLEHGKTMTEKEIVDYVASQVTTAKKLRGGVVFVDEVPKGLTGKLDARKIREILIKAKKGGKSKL

For the compound `O=P(O)(O)CCCl`, the Potency entry in test [1], in [2], in test [3], in test [4], in test [5] and in [6] was “inactive” each time. For the same compound, the Potency entry in test [7], in test [8], in [9], in test [10], in test [12] and in [13] was “inactive” each time. In addition, the Potency result in test [14] and in test [15] was “inactive” each time. Besides, in test [11], the call was inactive.
As for `Oc1c(Cl)c(Cl)c(Cl)c(Cl)c1Cl`, the Potency result in [1], in test [3], in test [4], in test [5], in [7] and in test [8] was “inactive” each time. Further, the Potency result in test [9], in test [10], in test [13], in [14] and in test [15] was “inactive” throughout. Moreover, the Potency in test [2] was 34.9 µM (active) and inactive; in [6] it was 21.2 µM (active) and 15.4 µM (active); in [12] it was 88 µM (active). For the same compound, the result in test [11] was inactive.
With `CCCCC(CC)COC(=O)Cl` (stereo unspecified), the Potency entry in test [1], in [2], in test [3], in test [4], in test [5] and in test [6] was “inactive” each time. Also, the Potency result in test [7], in [16], in test [17], in test [8], in [9] and in test [10] was “inactive” in each case. The Potency entry in [12], in [18], in [13], in test [14] and in test [15] was “inactive” throughout. Also, the compound was called inactive in test [11]. In addition, the activity change, positive = activation in test [19] was 0.183% (inactive) and -0.549% (inactive).
With `CC(C)(OOC(C)(C)c1ccccc1)c1ccccc1`, the Potency result in [1], in [2], in [3], in test [4], in [5] and in test [7] was “inactive” each time. Moreover, the Potency entry in [16], in test [17], in test [8], in test [9], in test [18] and in test [13] was “inactive” throughout. In addition, the Potency result in test [14] and in test [15] was “inactive” in each case. Moreover, the Potency in [6] was 24 µM (active) and 8.63 µM (active); in [12], 99.3 µM (active). In test [11], the compound was called inactive. Further, in [19], the activity change, positive = activation was 7.35% (inactive) and 4.9% (inactive).
Regarding `CCC(CC)Nc1c([N+](=O)[O-])cc(C)c(C)c1[N+](=O)[O-]`, the Potency result in test [1], in [2], in [3], in test [4], in test [5] and in test [7] was “inactive” in each case. Moreover, the Potency entry in [16], in test [17], in test [8], in [9], in test [10] and in test [12] was “inactive” each time. Besides, the Potency result in test [18], in [13], in test [14] and in test [15] was “inactive” throughout. Further, the Potency in test [6] was 49.2 µM (active) and 24.3 µM (active). The compound was classed as inactive in test [11]. In addition, in test [19], the activity change, positive = activation was -5.44% (inactive) and 8% (inactive).
Take `C=CCN(CC=C)C(=O)C(Cl)Cl`: the Potency entry in test [1], in test [2], in [3], in test [4], in test [5] and in [6] was “inactive” each time. The Potency result in test [7], in test [8], in test [9], in test [10], in test [12] and in test [13] was “inactive” throughout. Also, the Potency result in test [14] and in [15] was “inactive” each time. For the same compound, the compound was called inactive in test [11].
Turning to `CC(C)Oc1cc(-n2nc(C(C)(C)C)oc2=O)c(Cl)cc1Cl`, the Potency result in test [1], in [2], in test [3], in test [4], in test [5] and in test [7] was “inactive” in each case. The Potency entry in test [8], in test [9], in test [10], in [12], in test [13] and in test [15] was “inactive” throughout. Moreover, the Potency was 60.3 µM (active) and 61.1 µM (active) in test [6]; 34.7 µM (active) in test [14]. The call in [11] was inactive.
